This is an account of results in PubChem BioAssay AID1851 (National Center for Advancing Translational Sciences (NCATS), 2009).

Values joined by “and” are separate entries in the source; they are usually repeats but may differ in a detail not shown here. Equal entries are not always repeated. About 2,600 (16%) of roughly 16,000 compounds were called active. Not shown: some 20% with an inconclusive outcome. Calls come from the whole dose curve; as a rule, active = well fitted curve in the direction sought with a large enough effect; inconclusive = small, poorly fitted or top-dose-only effect, or effect the other way; inactive = no such curve, though single readings can be large or run the other way. These entries were drawn from the full list.
% is set by controls: 0 for no effect and ±100 for the full control effect.

Cytochrome P450 2D6 (Homo sapiens), sequence (P10635 whole entry, looked up): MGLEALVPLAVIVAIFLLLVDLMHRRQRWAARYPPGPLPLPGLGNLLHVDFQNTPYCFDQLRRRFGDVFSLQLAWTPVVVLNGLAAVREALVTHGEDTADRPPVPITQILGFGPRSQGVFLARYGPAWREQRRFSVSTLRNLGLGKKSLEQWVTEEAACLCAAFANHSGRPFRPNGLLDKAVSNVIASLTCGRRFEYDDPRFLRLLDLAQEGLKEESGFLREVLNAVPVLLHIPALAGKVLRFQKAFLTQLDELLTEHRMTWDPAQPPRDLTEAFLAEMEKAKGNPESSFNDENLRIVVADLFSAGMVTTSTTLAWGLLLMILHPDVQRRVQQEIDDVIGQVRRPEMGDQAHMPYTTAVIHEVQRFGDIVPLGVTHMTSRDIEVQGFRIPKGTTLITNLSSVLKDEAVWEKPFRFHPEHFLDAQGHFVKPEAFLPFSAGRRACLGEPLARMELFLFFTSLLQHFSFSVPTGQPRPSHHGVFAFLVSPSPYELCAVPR

The test addresses Cytochrome P450 2D6 (Homo sapiens) (UniProt P10635). Kind of test: Cytochrome panel assay with activity outcomes. As to conditions: recombinant CYP, pro-luciferin dealkylation, luminescence, p450-cyp2d6; series mostly up to 57.1 µM; activity, negative = inhibition: at the top concentration.
In the case of `CCOc1ccc(OCC)c(NC(=O)C2CCCN(S(=O)(=O)c3cccs3)C2)c1` (centres undefined), the “activity, negative = inhibition” value is -21.1% (inactive).
Turning to `COc1ccccc1NC(=S)NCCc1ccccc1`, the AC50 is 7.08 µM (active). `CS(=O)(=O)N1CCCC(C(=O)N2CCc3ccccc3C2)C1` (centres undefined): the “activity, negative = inhibition” value is -9.11% (inactive).
With `CO[C@@]12C[C@@H](COC(=O)c3cncc(Br)c3)CN(C)[C@H]1Cc1cn(C)c3cccc2c13`, the AC50 was 39.8 nM (active) and 20 nM (active).
With `O=C1C2CCC(C(O)C2)N1Cc1ccccc1` (centres undefined), the “activity, negative = inhibition” value was -23.9% (inactive).
The same measure, in the same setting: next, `CCCn1nnnc1-c1cccc(Cl)c1`: 20.1% (inactive).
Still for that read-out and setting: next, `Cn1nc(-c2ccccc2)c(C(=O)Nc2ccc(Cl)cc2)c1Cl`: 18.7% (inactive); `COc1ccc(NC(=O)C2(c3ccc(NC(=O)c4ccc(C)cc4)cc3)CCCC2)cc1`: -1.99% (inactive).
Regarding `Cn1c(=O)c2[nH]c(CCC(=O)O)nc2n(C)c1=O`, the activity, negative = inhibition was -4.99% [at 11.4 µM] (inactive).
Still for that read-out and setting: next, `COC(=O)N1CCC[C@@]2(CCN(C(=O)Nc3ccc(OC)cc3)C2)C1`: -5.4% (inactive).
On the same count and under the same terms, to `O=C1c2ccccc2-c2ccc(NC(=O)[C@H]3CCCC[C@@H]3C(=O)O)cc21` belongs -8.68% [at 11.4 µM] (inactive); to `CCOC(=O)c1cnc2cc(-c3ccc(C(C)(C)C)cc3)nn2c1N`, -11.3% (inactive); to `O=C(NNS(=O)(=O)c1cc(Cl)cc(Cl)c1)c1sccc1-n1cccc1`, -28.4% (inactive).
Still for that read-out and setting: next, `CCN(CC)C(=O)C(=O)N/N=C/c1cccc(Br)c1`: 16.9% (inactive).
With `O=C(Oc1oc(-c2ccco2)nc1C=Nc1ccc(Cl)cc1)c1ccco1`, the “activity, negative = inhibition” value is 6.95% (inactive).
Same read-out and setting: to `C#CCSc1nnc(-c2sc3ccccc3c2Cl)o1` belongs 1.41% (inactive); to `COc1ccccc1-n1c(SCC(=O)N2CCCC2)nc2cccnc21`, 5.52% (inactive).
In the case of `C=CCn1c(=O)c(C(=O)NCCN(CC)CC)c(O)c2ccccc21`, the AC50 is 4.47 µM (active).
Regarding `COCCCNC(=O)/C=C/c1ccc(Cl)cc1`, the “activity, negative = inhibition” value is -4.47% (inactive).
As for `Cc1ccccc1N1C(=O)c2cc(S(N)(=O)=O)c(Cl)cc2N[C@H]1C`, the activity, negative = inhibition was 5.14% [at 25.6 µM] (inactive).
For the molecule `O=C(CN(c1ccccc1)S(=O)(=O)c1ccccc1[N+](=O)[O-])NN=C1CCCCCCC1`, the AC50 was 4.47 µM (active).
Consider `Cc1c(OCC(F)(F)F)ccnc1CSc1nc2ccccc2[nH]1`, for which the concentration at half-maximal activity (AC50) is 0.398 µM (active).
For `COc1ccc(C(=O)NNC(=O)Cc2ccc(-c3ccccc3)cc2)cc1OC`, the “activity, negative = inhibition” value was -6.09% (inactive).
With `CCCCN(CCCC)CCCOC(=O)c1ccc(N)cc1`, the AC50 was 0.00631 µM (active).
Consider `O=C1c2cccnc2C(=O)N1Cc1ccc(F)cc1`, for which the “activity, negative = inhibition” value is -2.33% (inactive).
With `O=C(NCCN1CCN(C(=O)c2cc3ccccc3oc2=O)CC1)c1cc2ccccc2oc1=O`, the “activity, negative = inhibition” value was -6.33% (inactive).
On the same count and under the same terms, next, `Cc1nn(Cc2ccc(Cl)cc2)c(C)c1NC(=O)Cn1nc([N+](=O)[O-])c(Cl)c1C`: 2.61% (inactive).
As to `COCc1c(C(N)=O)nnn1-c1nonc1N`, the “activity, negative = inhibition” value was -10.2% (inactive).
Take `Cc1ccc(/C=N\Nc2nc3ccc(Cl)cc3[nH]2)o1`: the concentration at half-maximal activity (AC50) was 3.55 µM (active).
Consider `COc1cccc(-c2cc(NCCc3c[nH]c4ccc(OC)cc34)ncn2)c1`, for which the AC50 was 15.8 µM (active).
On to `COc1ccccc1CNc1ncncc1-c1ccc2c(c1)OCO2`, for which the half-maximal activity concentration (AC50) was 2.51 µM (active).
Regarding `C[N+](C)(C)CCCSc1nc2ccccc2[nH]1`, the activity, negative = inhibition is 11.4% [at 11.4 µM] (inactive).
Still for that read-out and setting: next, `C[C@@H]1NCC[C@H](CC(=O)O)[C@H]1CC(=O)O`: 5.62% [at 11.4 µM] (inactive); `Cc1cc(Cl)ccc1Oc1ncc(-c2ccc(Cl)cc2)cn1`: 24% (inactive); `Cc1ccc(S(=O)(=O)N[C@H]2COC(=O)[C@@H](Cc3ccccc3)NC(=O)[C@@H](C)COC(=O)C/C=C\[C@@H]2C)cc1`: -0.453% [at 11.4 µM] (inactive) and -0.419% [at 11.4 µM] (inactive).
Take `CC(C)=CCC/C(C)=C/CO/N=C1/C[C@@H](O)[C@@H](O)[C@@H]2[C@@H]3C(=O)N(Cc4ccccc4)C(=O)[C@H]3CC[C@H]12`: the activity, negative = inhibition was -8.8% [at 11.4 µM] (inactive).
Still for that read-out and setting: next, `CCc1cc2c(=O)c(-c3nc4ccccc4n3C)c(C)oc2c(CN(CC)CC)c1O`: -3.61% (inactive); `O=C(O)Cc1ccc2ocnc2c1`: 19.2% (inactive).
On the same count and under the same terms, to `N#CCCn1c(=O)c(-c2cccs2)nc2cnc(Oc3cccc(Cl)c3)nc21` belongs 3.98% (inactive).
`COc1ccc(NC(=O)N2CCC3(CC2)CCN(C(=O)c2cccc(F)c2)CC3)cc1`: the “activity, negative = inhibition” value is 0.428% (inactive).
For the molecule `Cc1cccc(C)c1NC(=O)C(c1ccc(Cl)cc1Cl)N1CCCCC1` (centres undefined), the AC50 was 10 µM (active).
For `Cc1ccc(-c2csc3ncnc(NCCN4CCOCC4)c23)cc1`, the AC50 is 2.82 µM (active).
Take `O=C(CCC(=O)OCc1ccc(C(=O)Oc2ccccc2)cc1)Nc1cccc2ccccc12`: the “activity, negative = inhibition” value is -18% (inactive).
As usually defined, the AC50 is the concentration at which the activity in the assay is half-maximal.
`O=C(Nc1cccc2nsnc12)c1ccc(-c2cccc(Cl)c2)o1`: the “activity, negative = inhibition” value is -5.52% (inactive).
Still for that read-out and setting: to `Cc1cccc(C(=O)N/N=C/c2ccc(OCC(=O)N3CCCCC3)cc2)c1` belongs -11.8% (inactive); to `CCCC(=O)Nc1nnc(Cc2ccccc2)s1`, 17.3% (inactive); to `C[C@]12CC[C@H]3c4ccc(OC[C@H]5CO5)cc4CC[C@H]3[C@H]1CC[C@@H]2O`, -13.3% [at 11.4 µM] (inactive).
Same read-out and setting: next, `O=C(COc1ccc(/C=N/NC(=O)c2ccccc2)cc1)Nc1ccc([N+](=O)[O-])cc1`: -21% (inactive).
On the same count and under the same terms, to `CN(C)c1oc(-c2ccccc2)nc1C#N` belongs -12.9% (inactive).
As to `Clc1ccc2c(c1)C(c1cccs1)=NNC(c1cccnc1)=N2`, the half-maximal activity concentration (AC50) was 10 µM (active).
In the case of `Cc1ccc(C)c(-c2nn(-c3cc(N4CCN(CCO)CC4)ccc3[N+](=O)[O-])c(=O)c3ccccc23)c1`, the “activity, negative = inhibition” value is -4.67% (inactive).
As for `CSc1nnc(-c2ccc(Cl)cc2Cl)o1`, the “activity, negative = inhibition” value was -5.62% (inactive).
For `CCC/C=C(\CCC)C(NS(=O)(=O)CC12CCC(CC1=O)C2(C)C)c1ccc(C(=O)OC)cc1` (centres undefined), the AC50 is 5.01 µM (active).
Regarding `COc1cc(N)c(Cl)cc1C(=O)OCCCN1CCCCC1`, the AC50 was 0.126 µM (active).
Turning to `COc1cccc(NC(=S)NN2CCN(C)CC2)c1`, the “activity, negative = inhibition” value is -18.7% (inactive).
On the same count and under the same terms, to `CCCCCCCCCn1cc(C(C)=O)c(=O)[nH]c1=O` belongs 6.59% (inactive).
For `O=C(Cc1ncc(C(F)(F)F)cc1Cl)Nc1cccc(Br)c1`, the AC50 is 0.398 µM (active).
With `c1ccc2c(c1)C(=Nc1ccc(N=C3c4ccccc4-c4ccccc43)cc1)c1ccccc1-2`, the activity, negative = inhibition was -8.16% [at 11.4 µM] (inactive).
Turning to `O=C(Nc1ccccc1)/C(=C\c1ccncc1)NC(=O)c1ccccc1`, the “activity, negative = inhibition” value is -8.98% (inactive).
On the same count and under the same terms, next, `CC(=O)c1ccc(OC(=O)C2c3ccccc3Oc3ccccc32)cc1`: 6.3% (inactive).
For `NCCNC(=O)c1ncsc1-c1cccc(F)c1`, the AC50 result was “inactive”.
In the case of `O=[N+]([O-])c1nccn1C[C@H](O)CN1CCCCC1`, the activity, negative = inhibition was 9.02% [at 11.4 µM] (inactive).
Still for that read-out and setting: next, `COc1ccc(CNC(=O)C2CSC(=O)C2)cc1` (centres undefined): 6.49% (inactive); `COC(=O)[C@@H]1CC[C@H](C)[C@@H](c2ccc(C)cc2)N1C(=O)c1ccc(/C=N\OC[C@@H](O)COCc2ccco2)cc1`: -0.0575% [at 11.4 µM] (inactive); `c1cncc(-c2cncnc2-n2ccnc2)c1`: -0.954% (inactive).
In the case of `Cc1nc2ccccc2nc1-c1ccc(N=[N+]([O-])c2ccc(-c3nc4ccccc4nc3C)cc2)cc1`, the activity, negative = inhibition was -15.4% [at 11.4 µM] (inactive).
On the same count and under the same terms, next, `O=[N+]([O-])c1ccc(/C=N/n2c(COc3ccccc3)n[nH]c2=S)cc1`: -10.7% (inactive); `c1ccc(Nc2ncnc3ccc(-c4cccnc4)cc23)cc1`: -13.8% (inactive).
`CC(C)(C)Nc1nc(N2CCCC2)nc(N2CCCC2)n1`: the AC50 is 3.55 µM (active).
For the molecule `COC(=O)c1ccc(C(=O)OC)c(NC(=S)N2CCN(c3ccccc3)CC2)c1`, the “activity, negative = inhibition” value was -16.5% (inactive).
The same measure, in the same setting: next, `O=c1c[n+](CCCC[n+]2cc(=O)o[nH]2)[nH]o1`: -2.36% [at 11.4 µM] (inactive); `O=C(Nc1cccc2cccnc12)[C@@H]1[C@@H](C(=O)O)[C@H]2CC[C@@H]1O2`: 5.88% [at 11.4 µM] (inactive); `CO[C@H]1COC(=O)C/C=C\[C@@H](C)[C@H](OC)COC(=O)CCC[C@@H]1C`: 17.9% [at 11.4 µM] (inactive).
Take `c1ccc(SC(Sc2ccccc2)c2ccc3c(c2)OCO3)cc1`: the concentration at half-maximal activity (AC50) is 3.16 µM (active).
`CC(C)(C=O)Cc1cc(C(C)(C)C)c(O)c(C(C)(C)C)c1`: the AC50 was 25.1 µM (active).
For the molecule `COc1ccc(C(C(=O)NC2CCCCC2)N(C(=O)c2sc(C)nc2C)c2ccc(OC)cc2)cc1` (centres undefined), the “activity, negative = inhibition” value is -11.5% (inactive).
Turning to `CCCn1c2c(c(O)c(C(=O)NCc3ccccc3)c1=O)CCCC2`, the AC50 was 10 µM (active).
For `O=C(Nc1cccc2[nH]ncc12)c1ccc(F)cc1`, the “activity, negative = inhibition” value was -11.5% (inactive).
`CN(C)CCCN1c2ccc(O)cc2Sc2ccc(Cl)cc21`: the AC50 is 0.126 µM (active).
On the same count and under the same terms, next, `COc1cc2c(cc1OC)/C(=C/C(=O)N1CCOCC1)NC(C)(C)C2`: 2.82 µM (active).
For the molecule `O=C(Cn1nnc2ccccc21)N1CCCCC1`, the “activity, negative = inhibition” value was 30.5% (inactive).
The same measure, in the same setting: to `O=C(CSc1nc2ccccc2o1)NC(=O)NCc1ccccc1` belongs -3.58% (inactive).
`Cc1ccc(/C=N/NC(=O)CSc2nc3ccccc3n2C)s1`: the AC50 was 7.08 µM (active).
Regarding `COc1ccc(NC(=S)Nc2ccccc2)cc1`, the “activity, negative = inhibition” value was -11.8% [at 11.4 µM] (inactive).
As for `CCOC(=O)N1CCN(C(=O)CN(C)S(=O)(=O)c2ccc3c(c2)C(C)(C)C(=O)N3C)CC1`, the “activity, negative = inhibition” value was 20.2% (inactive).
On the same count and under the same terms, to `COc1ccc(C2N(c3ccccn3)C(=O)C3CCCN32)c(OC)c1` (centres undefined) belongs 4% (inactive); to `COc1ccc(N(C(=O)COc2ccccc2OC)S(=O)(=O)c2ccc(C)cc2)cc1`, -20.5% (inactive); to `Cn1c(CNS(=O)(=O)c2ccc(F)cc2)n[nH]c1=S`, -1.79% (inactive).
Same read-out and setting: to `CN(C)CCOC(=O)[C@@H](c1ccccc1)C1(O)CCCC1` belongs -6.43% [at 25.6 µM] (inactive); to `O=C1C[C@H]2C(=O)[C@@H]1[C@@H](C(=O)O)[C@H]2C(=O)O`, 11.5% [at 11.4 µM] (inactive).
On to `Cc1sc(N)c(C(=O)c2cccc(C(F)(F)F)c2)c1C`, for which the “activity, negative = inhibition” value is -0.502% (inactive).
As to `COn1c(SC(C)C)nc2ccccc2c1=O`, the “activity, negative = inhibition” value was -13.7% (inactive).
On to `O=C(CSc1nc2ccccc2c2ccccc12)c1ccccc1`, for which the activity, negative = inhibition is 15.3% [at 11.4 µM] (inactive).
Same read-out and setting: next, `COc1ccccc1OCC(=O)NNC(=O)c1cnccn1`: 10.5% (inactive).
